# According to PubChem BioAssay (Tox21):
# Results filed as inconclusive are left out. A call without a number means that no potency is given here. A number with no mark means an inactive call. Calls of active or inactive are those of the source. Unless noted, the call rests on the fitted dose curve.
# Experiments:
# [1] = molecular target: Peroxisome proliferator-activated receptor delta (Homo sapiens) (UniProt Q03181); test: qHTS assay to identify small molecule agonists of the peroxisome proliferator-activated receptor delta (PPARd) signaling pathway (AID 743212)
# Procedure, shortened: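 Cells expressing a UAS-driven beta-lactamase reporter (PPARd-bla HEK293H) were given test compounds after a 5 h settle and kept at 37 C. Reporter activity was then measured as FRET fluorescence using LiveBLAzer B/G substrate.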
# [2] = molecular target: Peroxisome proliferator-activated receptor delta (Homo sapiens) (UniProt Q03181); test: qHTS assay to identify small molecule antagonists of the peroxisome proliferator-activated receptor delta (PPARd) signaling pathway (AID 743215; active means well fitted inhibition curve with a large enough effect in the signal ratio in the repeat runs, not every such curve was filed as active; the % refers to the signal ratio;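 further: cells stimulated with agonist L165041 at 300 nM final during compound exposure; series mostly up to about 62 µM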)
# Procedure, shortened: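 Fluorescence from cleaved LiveBLAzer B/G FRET substrate (2 h, room temperature) reports PPARd-driven beta-lactamase in HEK293H UAS-bla cells. Cells had been treated 17 h at 37 C with compound plus 300 nM final L165041.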
# [3] = qHTS assay to identify small molecule antagonists of the farnesoid-X-receptor (FXR) signaling pathway - cell viability counter screen (AID 743221; active means well fitted cell-killing curve with a large enough effect in the repeat runs, not every such curve was filed as active; further: nearly all actives have a fitted effect of over 50% in size)
# Procedure, shortened: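 Quantitative HTS of the Tox21 10K library run in parallel with the beta-lactamase reporter read. HEK 293T cells carrying a UAS-driven bla reporter got compound and 50 uM CDCA (final) for 16 h; ATP-based luminescence followed.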
# [4] = molecular target: Vitamin D3 receptor (Homo sapiens) (UniProt P11473); test: qHTS assay to identify small molecule agonists of the vitamin D receptor (VDR) signaling pathway (AID 743222)
# Procedure, shortened: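 Following 4 h attachment at 37C, VDR-bla cells (2,000 per well) received DMSO-dissolved compounds or controls. After 16 h incubation, LiveBLAzer B/G FRET substrate was added and fluorescence read 2 h later at room temperature.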
# [5] = molecular target: Vitamin D3 receptor (Homo sapiens) (UniProt P11473); test: qHTS assay to identify small molecule antagonists of the vitamin D receptor (VDR) signaling pathway (AID 743223; active means well fitted inhibition curve with a large enough effect in the signal ratio in the repeat runs, not every such curve was filed as active; the % refers to the signal ratio)
# Procedure, shortened: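 Fluorescence from LiveBLAzer B/G FRET substrate, read after 2 h at room temperature, reflects beta-lactamase reporter activity in VDR-bla cells treated 16 h at 37C with compounds and agonist 1alpha,25-dihydroxyvitamin D3 (3 nM final).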
# [6] = qHTS assay to identify small molecule agonists of the vitamin D receptor (VDR) signaling pathway - cell viability counter screen (AID 743224; active means well fitted curve in the direction sought with a large enough effect in the repeat runs; an effect the other way counts as inactive or inconclusive; further: nearly all actives have a fitted effect of over 50% in size; further: potency means the concentration at half of the fitted maximal effect)
# Procedure, shortened: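 In parallel with the bla FRET readout, cytotoxicity toward VDR-bla cells after 16 h compound exposure was assessed by CellTiter-Glo, with luminescence recorded after a 30 min room-temperature incubation.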
# [7] = qHTS assay to identify small molecule antagonists of the vitamin D receptor (VDR) signaling pathway - cell viability counter screen (AID 743225; active means well fitted curve in the direction sought with a large enough effect in the repeat runs; an effect the other way counts as inactive or inconclusive; further: nearly all actives have a fitted effect of over 50% in size)
# Procedure, shortened: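 Cells (VDR-UAS-bla HEK 293T) are plated, rested 4 h at 37C, dosed with compound and 3 nM final 1-alpha,25-dihydroxy vitamin D3, and incubated 16 h. Viability is taken from CellTiter-Glo luminescence in the reporter wells.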
# [8] = qHTS assay to identify small molecule agonists of the NFkB signaling pathway - cell viability counter screen (AID 1159515); further: series mostly up to about 61 µM; nearly all actives have a fitted effect of over 55% in size
# Procedure, shortened: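 Plate 2,000 NFkB-bla ME-180 cells/well; incubate overnight. Add compounds, 5 hr at 37 C. Add FRET substrate, 1.5 hr RT. Add CellTiter-Glo, 30 min RT; read luminescence.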
# [9] = qHTS assay to identify small molecule agonists of the endoplasmic reticulum stress response signaling pathway (AID 1159516; active means well fitted activation curve with a large enough effect in the signal ratio in the repeat runs, not every such curve was filed as active; the % refers to the signal ratio)
# Procedure, shortened: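 Beta-lactamase expression from the ER stress response element in HeLa reporter cells is quantified with the LiveBLAzer B/G FRET substrate, read at 405 nm excitation after 2 hr at room temperature, following 5 hr compound treatment at 37 C.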
# [10] = qHTS assay to identify small molecule agonists of the endoplasmic reticulum stress response signaling pathway - cell viability counter screen (AID 1159517); further: series mostly up to about 61 µM; nearly all actives have a fitted effect of over 50% in size
# Procedure, shortened: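 Cpd-treated ESRE-bla HeLa (5 hr, 37 C) → LiveBLAzer 2 hr RT → CellTiter-Glo 30 min RT → luminescence.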
# [11] = qHTS assay to identify small molecule antagonists of the retinoid-related orphan receptor gamma (ROR-gamma) signaling pathway - cell viability counter screen (AID 1159520; active means well fitted curve in the direction sought with a large enough effect in the repeat runs; an effect the other way counts as inactive or inconclusive; further: nearly all actives have a fitted effect of over 50% in size)
# Procedure, shortened: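 Tet-on ROR gamma CHO cells (1,000/well) were plated 4 hr, given compounds in DMSO for 2 hr at 37 C, then induced with 1 uM final doxycycline for 16 hr. Viability was read as ATP by CellTiter-Glo luminescence after 30 min.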
# [12] = molecular target: Nuclear receptor ROR-gamma (Homo sapiens) (UniProt P51449); test: qHTS assay to identify small molecule antagonists of the retinoid-related orphan receptor gamma (ROR-gamma) signaling pathway (AID 1159521; active means well fitted curve in the direction sought with a large enough effect in the repeat runs; an effect the other way counts as inactive or inconclusive)
# Procedure, shortened: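 RORγ antagonism is scored from reduced reporter luminescence in Tet-on CHO cells. Induction used 1 uM final doxycycline hyclate for 16 h at 37 C, following a 2 h compound exposure.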
# [13] = qHTS assay to identify small molecule agonists of the AP-1 signaling pathway - cell viability counter screen (AID 1159525); further: nearly all actives have a fitted effect of over 55% in size
# Procedure, shortened: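 Each titration point was normalised to DMSO and tetra n-octyl ammonium bromide controls. The read was Cell Titer Glo luminescence after 30 min at RT, following 5 h compound exposure of ME-180 AP-1-bla cells at 37 °C.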
# [14] = qHTS assay to identify small molecule agonists of the AP-1 signaling pathway (AID 1159526)
# [15] = qHTS assay to identify small molecule agonists of the farnesoid-X-receptor (FXR) signaling pathway - cell viability counter screen (AID 743218; active means well fitted curve in the direction sought with a large enough effect in the repeat runs; an effect the other way counts as inactive or inconclusive; further: nearly all actives have a fitted effect of over 45% in size)
# Procedure, shortened: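 Readout: CellTiter-Glo luminescence, 30 min RT, multiplexed after the FXR-bla FRET reading. HEK 293T FXR-UAS-bla cells received compound 5 h post-plating and were incubated 16 h at 37 C.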
# [16] = qHTS assay to identify small molecule agonists of the peroxisome proliferator-activated receptor delta (PPARd) signaling pathway - cell viability counter screen (AID 743211; active means well fitted curve in the direction sought with a large enough effect in the repeat runs; an effect the other way counts as inactive or inconclusive; further: nearly all actives have a fitted effect of over 55% in size)
# Procedure, shortened: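 Viability of GeneBLAzer PPARd UAS-bla HEK293H cells was assessed after 17 h compound incubation at 37C, using CellTiter-Glo reagent added after the reporter read and luminescence recorded 30 min later.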
# [17] = qHTS assay to identify small molecule antagonists of the peroxisome proliferator-activated receptor delta (PPARd) signaling pathway - cell viability counter screen (AID 743213; active means well fitted curve in the direction sought with a large enough effect in the repeat runs; an effect the other way counts as inactive or inconclusive; further: nearly all actives have a fitted effect of over 50% in size)
# Procedure, shortened: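 Same-well viability: cells pre-incubated 5 h, dosed with compound plus 300 nM L165041, kept 17 h at 37 C, FRET substrate 2 h RT, then CellTiter-Glo 30 min RT and luminescence.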
# [18] = molecular target: Bile acid receptor (Homo sapiens) (UniProt Q96RI1); test: qHTS assay to identify small molecule antagonists of the farnesoid-X-receptor (FXR) signaling pathway (AID 743217; active means well fitted inhibition curve with a large enough effect in the signal ratio in the repeat runs, not every such curve was filed as active; the % refers to the signal ratio)
# Procedure, shortened: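 FRET fluorescence after 2 h room-temperature LiveBLAzer loading gives the readout. Prior step: FXR-bla HEK 293T cells, seeded and incubated 5 h, received test compounds plus 50 uM final CDCA for 16 h at 37 °C.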
# [19] = molecular target: Bile acid receptor (Homo sapiens) (UniProt Q96RI1); test: qHTS assay to identify small molecule agonists of the farnesoid-X-receptor (FXR) signaling pathway (AID 743220; active means well fitted activation curve with a large enough effect in the signal ratio in the repeat runs, not every such curve was filed as active; the % refers to the signal ratio)
# Procedure, shortened: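 FXR-UAS-bla HEK 293T cells carrying a UAS-driven beta-lactamase reporter were plated for 5 h at 37C/5% CO2, then exposed to DMSO-dissolved Tox21 10K compounds for 16 h at 37C. A LiveBLAzer B/G FRET substrate was loaded for 2 h at room temperature before fluorescence reading.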
# Chain of Vitamin D3 receptor (Homo sapiens) (P11473 whole entry, looked up): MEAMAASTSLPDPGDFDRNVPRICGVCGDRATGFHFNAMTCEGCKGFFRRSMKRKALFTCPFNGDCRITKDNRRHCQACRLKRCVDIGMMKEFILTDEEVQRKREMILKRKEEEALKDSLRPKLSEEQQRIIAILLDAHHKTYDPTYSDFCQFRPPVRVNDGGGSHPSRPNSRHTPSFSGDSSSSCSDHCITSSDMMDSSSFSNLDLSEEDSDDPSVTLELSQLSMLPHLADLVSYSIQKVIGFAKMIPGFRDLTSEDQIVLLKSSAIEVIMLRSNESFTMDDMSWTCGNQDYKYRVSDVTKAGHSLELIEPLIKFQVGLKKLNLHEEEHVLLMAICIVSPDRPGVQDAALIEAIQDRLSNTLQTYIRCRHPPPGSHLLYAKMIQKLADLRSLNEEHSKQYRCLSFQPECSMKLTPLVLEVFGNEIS
# Chain of Peroxisome proliferator-activated receptor delta (Homo sapiens) (Q03181 whole entry, looked up): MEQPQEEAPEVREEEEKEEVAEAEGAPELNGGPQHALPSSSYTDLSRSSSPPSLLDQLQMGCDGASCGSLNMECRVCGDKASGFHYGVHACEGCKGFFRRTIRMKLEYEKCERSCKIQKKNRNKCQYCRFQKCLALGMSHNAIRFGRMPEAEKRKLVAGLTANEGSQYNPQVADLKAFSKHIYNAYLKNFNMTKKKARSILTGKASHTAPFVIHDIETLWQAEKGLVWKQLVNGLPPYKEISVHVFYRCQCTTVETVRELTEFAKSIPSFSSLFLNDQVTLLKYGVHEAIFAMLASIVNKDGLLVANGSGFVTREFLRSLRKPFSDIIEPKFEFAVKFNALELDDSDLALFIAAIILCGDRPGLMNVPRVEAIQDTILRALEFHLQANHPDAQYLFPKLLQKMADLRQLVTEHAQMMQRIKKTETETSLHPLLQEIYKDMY
# Chain of Bile acid receptor (Homo sapiens) (Q96RI1 whole entry, looked up): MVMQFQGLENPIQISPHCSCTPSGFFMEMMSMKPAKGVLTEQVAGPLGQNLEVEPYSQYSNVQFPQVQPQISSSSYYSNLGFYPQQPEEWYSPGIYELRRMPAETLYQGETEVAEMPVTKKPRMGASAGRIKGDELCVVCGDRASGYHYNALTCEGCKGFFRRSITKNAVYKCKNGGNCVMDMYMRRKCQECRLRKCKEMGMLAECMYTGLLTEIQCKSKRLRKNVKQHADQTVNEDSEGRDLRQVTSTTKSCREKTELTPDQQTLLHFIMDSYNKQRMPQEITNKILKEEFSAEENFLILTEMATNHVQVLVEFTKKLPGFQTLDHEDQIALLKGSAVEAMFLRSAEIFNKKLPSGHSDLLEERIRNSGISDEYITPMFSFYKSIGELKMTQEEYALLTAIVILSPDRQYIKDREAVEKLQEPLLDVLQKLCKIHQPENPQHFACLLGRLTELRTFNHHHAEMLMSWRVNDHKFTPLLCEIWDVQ
Structure (SMILES),outcome [1],outcome [2],outcome [3],outcome [4],outcome [5],Potency [6],outcome [7],outcome [8],outcome [9],Potency [10],outcome [11],outcome [12],outcome [13],outcome [14],Potency [15],outcome [16],outcome [17],Potency [18],Potency [19]
CC(N)C(=O)OC(C)(C)Cc1ccc(Cl)cc1 (stereo unspecified),inactive,inactive,inactive,inactive,inactive,inactive,inactive,inactive,inactive,inactive,inactive,inactive,inactive,inactive,–,–,–,–,–
Cc1cc(C(C)(C)C)c(O)c(C)c1CC1=NCCN1,inactive,–,inactive,–,–,inactive,inactive,inactive,inactive,inactive,inactive,inactive,inactive,inactive,inactive,–,–,–,–
C[C@@H]1O[C@@H](O[C@@H]2[C@@H](O)[C@H](OCCc3ccc(O)c(O)c3)O[C@H](CO[C@@H]3O[C@H](CO)[C@@H](O)[C@H](O)[C@H]3O)[C@H]2OC(=O)/C=C/c2ccc(O)c(O)c2)[C@H](O)[C@H](O)[C@H]1O,inactive,inactive,inactive,inactive,inactive,inactive,inactive,inactive,inactive,inactive,inactive,inactive,inactive,inactive,inactive,–,–,–,–
CC(C)CC(=O)O,inactive,inactive,inactive,inactive,inactive,inactive,inactive,inactive,inactive,inactive,inactive,inactive,inactive,inactive,inactive,inactive,inactive,–,–
O=S(=O)(O)CCN1CCN(CCO)CC1,–,–,–,inactive,inactive,inactive,inactive,inactive,inactive,inactive,inactive,inactive,inactive,inactive,inactive,–,inactive,inactive,inactive
CCC(CC)CO,inactive,inactive,inactive,inactive,inactive,inactive,inactive,inactive,inactive,inactive,inactive,inactive,inactive,inactive,–,inactive,inactive,–,–
O=C1c2cccc3c2[C@H](CCC3)CN1[C@@H]1CN2CCC1CC2,inactive,inactive,inactive,inactive,–,inactive,inactive,inactive,inactive,inactive,inactive,inactive,inactive,inactive,inactive,–,inactive,–,–
O=C(O)c1cc(Br)c(O)c(Br)c1,inactive,–,inactive,inactive,–,inactive,inactive,inactive,inactive,inactive,inactive,inactive,inactive,inactive,inactive,inactive,inactive,inactive,inactive
CCCOC(=O)C(C)O (stereo unspecified),inactive,–,inactive,–,inactive,56.1 µM (active),inactive,inactive,inactive,inactive,inactive,inactive,inactive,inactive,inactive,–,–,inactive,inactive
